This is a sample that favours compounds with a hit; in the whole collection about 2.2% have one here.
Cardio protect = cardioprotection against H2O2-induced cell death, primary screen, uHTS, H9c2 cells, ATPLite luminescence; protection from H2O2 cell death, % at 20 µM; H9c2 cardiomyocytes, H2O2 injury protection, 2 h; hit rate 0.63% among 360,000;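 active = compounds giving at least 50% protection of heart cells from peroxide-induced death in the single-dose screen, raw or plate-pattern-corrected value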
PLCb3 inh = human PLC-beta3 inhibitors, primary screen, biochemical, fluorescence; 1-phosphatidylinositol 4,5-bisphosphate phosphodiesterase beta-3 (Homo sapiens), Q01970; Purified PLC-beta3, fluorogenic substrate; inhibition, % at 12.2 µM; hit rate 0.18% among 370,000; AID 720704, 2013; in the data active = inhibition above about 11%
FAS-TE inh = FAS thioesterase domain inhibitors, primary screen, biochemical, fluorescence intensity, uHTS. recombinant FAS-TE, OMFH fluorogenic substrate, fluorescence endpoint. inhibition, % at 15 µM. Fatty acid synthase (Homo sapiens), P49327. hit rate 0.67% among 360,000;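 active = compounds whose normalised, plate-corrected inhibition of enzyme fluorescence in the single-dose primary screen is 50% or more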
PLCg1 inh = PLC-gamma1 enzyme inhibitors, primary screen, biochemical, fluorescence, purified enzyme. AID 720700, 2013. inhibition, % at 12.2 µM. fluorogenic substrate. 1-phosphatidylinositol 4,5-bisphosphate phosphodiesterase gamma-1 (Homo sapiens), P19174. hit rate 0.84% among 370,000; in the data active = inhibition above about 9.5%
FAS-TE conf = FAS thioesterase domain inhibitors, confirmation, biochemical, fluorescence intensity, single concentration | shares compounds with FAS-TE inh | recombinant FAS-TE, OMFH fluorogenic substrate | inhibition, % at 15 µM | hit rate 45% among 2,300 | AID 624325, 2012;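 active = compounds inhibiting the enzyme by at least 50% at 15 µM in any one of the replicates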
A number is an active result; 0 = inactive; - = not tested or not shown.

SMILES	Cardio protect	PLCb3 inh	FAS-TE inh	PLCg1 inh	FAS-TE conf
Cc1ccc(NC(=O)CCNS(=O)(=O)c2cc(Br)cnc2N)cc1Cl	0	0	63	0	44
COC(=O)C[C@@H]1CC[C@H]2[C@@H](COc3ccc(NC(=O)c4cc(C)on4)cc3C(=O)N2C)O1	-	0	-	0	-
COc1ccccc1-n1c2nc3ccccc3nc2c2c(=O)n(-c3cc(C)cc(C)c3)cnc21	0	0	92	0	0
O=C(OC12CCCN(C1)/C(=C/c1cccnc1)C2)c1ccco1 (stereo unspecified)	-	0	-	0	-
O=C(COC(=O)c1cc([N+](=O)[O-])ccc1NCCO)Nc1ccc2c(c1)OCO2	0	0	77	0	51
Cc1cc(C)cc(-c2c(C(=O)c3ccccc3)[nH]c(N)c2C(=O)NCCc2c[nH]c3ccccc23)c1	-	0	-	0	-
CC(CCc1ccccc1)NC(=O)COC(=O)c1cc(NS(=O)(=O)c2ccc(Cl)c([N+](=O)[O-])c2)ccc1O (stereo unspecified)	0	0	54.6	0	61.7
O=C(NCCCc1ccccc1)[C@H](CO)NC1(C(=O)NCCc2c[nH]c3ccccc23)CCCCC1	-	0	-	0	-
CCOc1ccc(C(=O)COC(=O)c2cc([N+](=O)[O-])ccc2N2CCOCC2)cc1	0	0	69.2	0	62.5
COc1ccc(-c2csc(NC(=O)c3ccccc3NS(=O)(=O)c3ccc(C)cc3)n2)cc1	0	0	56	0	49
O=C(CNC(=O)c1ccccc1F)OCC(=O)N1CCCc2ccccc21	0	0	0	0	-
CC1(C)CC(=O)C=C(c2ccc(COC(=O)c3ccccc3)cc2)C1=O	0	0	64	0	43
O=C(c1cccc(NS(=O)(=O)c2ccc(F)c(F)c2)c1)N1CCN(C(c2ccccc2)c2ccccc2)CC1	0	0	90	0	0
CCOC1=C2CN(S(=O)(=O)c3ccc(C)cc3)[C@H](c3cccc4ccccc34)C[C@H]2C(C#N)(C#N)C(C#N)(C#N)C1	0	-	63	-	0
O=C(CN1CCCC1)Nc1ccc(F)cc1	0	0	0	0	-
Cc1cc(O)cc(=O)n1-c1cc(F)c(F)c(F)c1	-	0	-	0	-
N#CC(C#N)=c1ccc2c(c1)N1C3=C(CCCC3)CC3CCCCC31N=2 (stereo unspecified)	0	0	51	0	0
CNS(=O)(=O)c1cccc(C(=O)OCC(=O)NC(C)CCc2ccccc2)c1 (stereo unspecified)	0	0	0	0	-
COc1cccc(NC(=O)N2CCCC2)c1	0	0	0	0	-
CC1=Nc2nc(N3CCCCCC3)c(C#N)c3c4c(nc(c23)N1)N(c1ccc2ccccc2c1)C(=O)C4	0	-	0	-	-
CC(C)(C)c1ccc(-c2nnc(SCC(=O)Nc3ccc(S(=O)(=O)Nc4nccs4)cc3)n2Cc2ccco2)cc1	-	0	-	0	-
CC[C@@]12C(=O)N(c3cccc(Br)c3)C(=O)N1[C@H](c1ccc(F)cc1)[C@@H]1C(=O)N(C3CCCCC3)C(=O)[C@@H]12	0	0	51.9	0	0
CCc1ccc(NC(=O)Cc2ccc(NC3=NC4CS(=O)(=O)CC4S3)cc2)cc1 (stereo unspecified)	0	0	0	0	-
C[C@H]1[C@@H](NC(=O)/C=C/c2ccccc2)CC[C@@]23CCCN2C(=O)CCC[C@@H]13	-	0	-	0	-
COC(=O)c1ccc(C2c3c(oc4ccc(Cl)cc4c3=O)C(=O)N2CCN2CCOCC2)cc1 (stereo unspecified)	0	0	54.2	0	61.5
SMILES	Cardio protect	PLCb3 inh	FAS-TE inh	PLCg1 inh	FAS-TE conf
CCOc1ccc(-n2c(COc3ccccc3)nnc2SCc2nc3ccccc3[nH]2)cc1	-	0	-	0	-
CC1CCc2c(sc3nc(CN4CCN(S(=O)(=O)c5ccccc5[N+](=O)[O-])CC4)[nH]c(=O)c23)C1 (stereo unspecified)	0	0	91	0	50
CCCCN(CCCNC(=O)c1c(C)cc(=O)oc1C)c1ccccc1	0	0	51.1	0	0
Cc1cccc(C2Nc3ccccc3C(=O)N2NC(=O)c2ccc([N+](=O)[O-])cc2)n1 (stereo unspecified)	0	0	53	0	62
COc1ccc(/C=N/Nc2nc(Nc3ccccc3)nc(N3CCCCC3)n2)c(OC)c1	0	0	50	0	0
CCN(CC(=O)Nc1ccc(OC)cc1)C(=O)c1oc2c(Cl)cccc2c1C	0	0	0	0	-
O=C(OCc1ccccc1)[C@H](Cc1ccccc1)NC(=O)[C@@H]1CC=C[C@@H]2CCN(C3CCCCC3)C(=O)[C@@H]21	-	0	-	0	-
COc1cccc(NC(=S)N2CCc3cc(OC)c(OC)cc3C2COc2ccc3c(C)cc(=O)oc3c2)c1 (stereo unspecified)	0	0	58.2	0	0
CN(C(=O)c1ccccc1OCC(=O)Nc1ccc(Br)cc1)c1ccccc1	-	0	-	0	-
O=C(O)C(Cc1ccccc1)n1cccc1 (stereo unspecified)	0	0	0	0	-
O=C(Nc1cccc([N+](=O)[O-])c1)Nc1cccc([N+](=O)[O-])c1	0	0	0	0	-
CCNc1ccc(S(=O)(=O)NCCN(C)C)cc1[N+](=O)[O-]	0	0	0	0	-
Cn1c(=O)oc2cc(S(=O)(=O)N3CCC(C(=O)NCc4cccs4)CC3)ccc21	0	0	0	0	-
Cc1cccc(N2CCN(S(=O)(=O)c3ccc4c(c3)CC(C)N4C(=O)C3CC3)CC2)c1C (stereo unspecified)	0	0	65	0	0
O=C(NCc1ccc2c(c1)OCO2)C1CC(c2ccc(Cl)cc2)=NO1 (stereo unspecified)	0	0	0	0	-
CS(=O)(=O)N1CCc2cc(-c3csc(NC(=O)Cc4cccs4)n3)ccc21	0	0	62.0	0	29.1

Source: PubChem
